From PubChem BioAssay
A number with no mark means an inactive call. The source made the active and inactive calls.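 How the source made its calls, unless noted: active means inhibition at or above 50% at 10 µM; inactive means inhibition below 50%.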

Test: inhibitors of Sendai virus-induced IRF3 signaling, primary screen, TLR/RLR signaling modifier project, cell-based, Sendai virus stimulus, luciferase, 10K MLSCN set (AID 602276);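 further: firefly luciferase from ISG56 promoter only with Renilla not read in this screen; 0% = Sendai virus plus DMSO and 100% = medium plus DMSO without virus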
Conditions: HEK293 RL24 IRF3 luciferase reporter, at 10 µM, hits give high values

Row | SMILES | inhibition
1 | COc1ccc2c(c1)C(=O)N(c1ccccc1OC)C(=O)C2 | 14.7%
2 | CCC(C)(C)n1nnnc1C(c1cc2cc(OC)ccc2[nH]c1=O)N1CCc2ccccc21 (stereo not given) | 14.9%
3 | Cc1cc(C)cc(-n2nnc(C(=O)NCc3ccc4c(c3)OCO4)c2N)c1 | 7.67%
4 | c1ccc(-c2cc(N3CCCCC3)ncn2)cc1 | -37.6%
5 | Cn1c(=O)[nH]c(=O)c2c1nc(N1CCNCC1)n2CCOc1ccccc1 | -11.6%
6 | O=c1c[n+]([O-])c2ccccc2n1OCc1c(F)cccc1F | 18%
7 | CCC(C)(C(=O)NC1CCCC1)N(C(=O)c1cnccn1)c1c(C)n(C)n(-c2ccccc2)c1=O (stereo not given) | -1.44%
8 | COCCOC(=O)c1[nH]c2c(c1C)C(=O)CC(c1ccco1)C2 (stereo not given) | 14.2%
9 | O=C(O)c1ccccc1S(=O)(=O)NCC(O)COc1ccc(Br)cc1 (stereo not given) | 10.6%
10 | COc1cc(C)c(N)cc1C(C)C | 12.9%
11 | Cc1ccc(-c2cc3nc4c(c(=O)n3[nH]2)CCCC4)cc1 | -9.26%
12 | CCCN1CCN(CCCNC(=O)Cn2ncc3c4ccccc4n(C)c3c2=O)CC1 | -2.18%
13 | Cc1nn(-c2ccc(F)cc2)c2c1cc(C#N)c1nc3ccccc3n12 | 9.91%
14 | C=CCOC(=O)C1=C(C)OC(N)=C(C#N)C1c1ccc2c(c1)OCO2 (stereo not given) | -2.6%
15 | Cn1c(=O)c2c(nc(Br)n2CCSc2nnnn2-c2ccccc2)n(C)c1=O | 1.27%
16 | O=C(NC1CC1)C1CCN(c2ccc(S(=O)(=O)N3CCOCC3)cc2)CC1 | -7.23%
17 | CCOc1ccc(C2C(C#N)=C(N)Oc3cc(C)n(Cc4ccco4)c(=O)c32)cc1OC (stereo not given) | 7.22%
18 | COc1ccc(C2CC(c3ccc(Cl)cc3Cl)n3nc(N)nc3N2)cc1 (stereo not given) | 9.25%
19 | CCn1c(C(=O)N2CCC(C(=O)NCc3ccc4c(c3)OCO4)CC2)cc2sccc21 | 14.9%
20 | O=C(Nc1cccc(O)c1)c1ccccc1 | -19.1%

Row | SMILES | inhibition
21 | CCCCN(C)CCCNC(=O)CC1Oc2ccccc2NC1=O (stereo not given) | 13.8%
22 | Cc1ccc(-c2ccc(=O)n(CCC(=O)NCCN3CCCCC3C)n2)cc1 (stereo not given) | 1.11%
23 | O=C(NCc1nc2ccccc2[nH]1)c1ccc(Cl)c(S(=O)(=O)N2CCCC2)c1 | -7.84%
24 | CCn1c(=O)c(C(=O)NCCc2ccccc2)c(O)c2ccccc21 | 18.3%
25 | c1cn(CC2(Cn3ccnc3)COC2)cn1 | 14.1%
26 | COc1ccc(Br)cc1S(=O)(=O)N1CC(C)OC(C)C1 (stereo not given) | -2.27%
27 | COc1ccc(CN2C(=O)[C@@H]3C(c4ccc(F)cc4)=NO[C@@H]3C2=O)cc1 | 13.4%
28 | O=C(Cn1cnc2c(nnn2Cc2ccccc2)c1=O)c1ccc(Cl)cc1 | 11.9%
29 | O=C(CN1C(=O)COc2ccccc21)N(Cc1cccnc1)Cc1ccccc1F | 15.9%
30 | CN(Cc1ccccc1)c1nc2c(c(=O)[nH]c(=O)n2C)n1Cc1ccccc1Cl | 16%
31 | CCCS(=O)(=O)Nc1c(C(=O)O)[nH]c2ccccc12 | 12.6%
32 | Cc1oc2c(CN3CCOCC3)c(O)ccc2c(=O)c1-c1ccc(Br)cc1 | -3.85%
33 | CCOC(=O)CSc1nc2sc(C)c(C)c2c(=O)n1C | 11%
34 | CSc1nc(N)nc(SCCS(=O)(=O)c2ccc(Cl)cc2)c1C#N | 5.62%
35 | COc1ccc(OC)c(NC(=O)C2C3CC4OC(=O)C2C4C3)c1 (stereo not given) | 13.4%
36 | CCn1c2ccccc2c2cc(Nc3cc(C)nc4ncnn34)ccc21 | 68.5% (active)
37 | CC(C)CSc1nc2ccccc2n1CC(N)=O | 13.3%
38 | COc1cccc(-c2cc(C(=O)N3CCc4ccccc4C3)no2)c1 | -3.65%
39 | Cc1ccc(CCNC(=O)C2CCC(=O)N2C2CCCC2)cc1 (stereo not given) | 1.44%
40 | CCOn1c(=O)c(=O)n(OCc2ccccc2)c2ccccc21 | 19.9%

Test: inhibitors of poly I:C-induced TLR3 signaling, primary screen, cell-based, poly I:C stimulus, luciferase, 10K MLSCN set (AID 602277;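 active means inhibition of the reporter signal at or above 50%; inactive means inhibition below 50%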)
Conditions: HEK293-TLR3 RL24 IRF3 luciferase reporter, at 10 µM, hits give high values

Row | SMILES | inhibition
41 | COc1ccc2c(c1)C(=O)N(c1ccccc1OC)C(=O)C2 | 10.2%
42 | CCC(C)(C)n1nnnc1C(c1cc2cc(OC)ccc2[nH]c1=O)N1CCc2ccccc21 (stereo not given) | 29.5%
43 | Cc1cc(C)cc(-n2nnc(C(=O)NCc3ccc4c(c3)OCO4)c2N)c1 | 22.1%
44 | c1ccc(-c2cc(N3CCCCC3)ncn2)cc1 | -113%
45 | Cn1c(=O)[nH]c(=O)c2c1nc(N1CCNCC1)n2CCOc1ccccc1 | 1.53%
46 | O=c1c[n+]([O-])c2ccccc2n1OCc1c(F)cccc1F | 24.8%
47 | CCC(C)(C(=O)NC1CCCC1)N(C(=O)c1cnccn1)c1c(C)n(C)n(-c2ccccc2)c1=O (stereo not given) | 9.08%
48 | COCCOC(=O)c1[nH]c2c(c1C)C(=O)CC(c1ccco1)C2 (stereo not given) | 77.7% (active)
49 | O=C(O)c1ccccc1S(=O)(=O)NCC(O)COc1ccc(Br)cc1 (stereo not given) | 14.4%
50 | COc1cc(C)c(N)cc1C(C)C | 18.3%
51 | Cc1ccc(-c2cc3nc4c(c(=O)n3[nH]2)CCCC4)cc1 | -48.6%
52 | CCCN1CCN(CCCNC(=O)Cn2ncc3c4ccccc4n(C)c3c2=O)CC1 | 34.8%
53 | Cc1nn(-c2ccc(F)cc2)c2c1cc(C#N)c1nc3ccccc3n12 | 23.6%
54 | C=CCOC(=O)C1=C(C)OC(N)=C(C#N)C1c1ccc2c(c1)OCO2 (stereo not given) | 7.38%
55 | Cn1c(=O)c2c(nc(Br)n2CCSc2nnnn2-c2ccccc2)n(C)c1=O | 1.27%
56 | O=C(NC1CC1)C1CCN(c2ccc(S(=O)(=O)N3CCOCC3)cc2)CC1 | 20.7%
57 | CCOc1ccc(C2C(C#N)=C(N)Oc3cc(C)n(Cc4ccco4)c(=O)c32)cc1OC (stereo not given) | 11.1%
58 | COc1ccc(C2CC(c3ccc(Cl)cc3Cl)n3nc(N)nc3N2)cc1 (stereo not given) | 25.2%
59 | CCn1c(C(=O)N2CCC(C(=O)NCc3ccc4c(c3)OCO4)CC2)cc2sccc21 | -2.44%
60 | O=C(Nc1cccc(O)c1)c1ccccc1 | -29.4%

Row | SMILES | inhibition
61 | CCCCN(C)CCCNC(=O)CC1Oc2ccccc2NC1=O (stereo not given) | 36.6%
62 | Cc1ccc(-c2ccc(=O)n(CCC(=O)NCCN3CCCCC3C)n2)cc1 (stereo not given) | 2.82%
63 | O=C(NCc1nc2ccccc2[nH]1)c1ccc(Cl)c(S(=O)(=O)N2CCCC2)c1 | -15.6%
64 | CCn1c(=O)c(C(=O)NCCc2ccccc2)c(O)c2ccccc21 | 12.5%
65 | c1cn(CC2(Cn3ccnc3)COC2)cn1 | 17.6%
66 | COc1ccc(Br)cc1S(=O)(=O)N1CC(C)OC(C)C1 (stereo not given) | 9.82%
67 | COc1ccc(CN2C(=O)[C@@H]3C(c4ccc(F)cc4)=NO[C@@H]3C2=O)cc1 | 23.3%
68 | O=C(Cn1cnc2c(nnn2Cc2ccccc2)c1=O)c1ccc(Cl)cc1 | 21.3%
69 | O=C(CN1C(=O)COc2ccccc21)N(Cc1cccnc1)Cc1ccccc1F | 32.6%
70 | CN(Cc1ccccc1)c1nc2c(c(=O)[nH]c(=O)n2C)n1Cc1ccccc1Cl | 23.3%
71 | CCCS(=O)(=O)Nc1c(C(=O)O)[nH]c2ccccc12 | 29%
72 | Cc1oc2c(CN3CCOCC3)c(O)ccc2c(=O)c1-c1ccc(Br)cc1 | 26.2%
73 | CCOC(=O)CSc1nc2sc(C)c(C)c2c(=O)n1C | 26%
74 | CSc1nc(N)nc(SCCS(=O)(=O)c2ccc(Cl)cc2)c1C#N | 12.8%
75 | COc1ccc(OC)c(NC(=O)C2C3CC4OC(=O)C2C4C3)c1 (stereo not given) | 18.6%
76 | CCn1c2ccccc2c2cc(Nc3cc(C)nc4ncnn34)ccc21 | 87.2% (active)
77 | CC(C)CSc1nc2ccccc2n1CC(N)=O | 15.2%
78 | COc1cccc(-c2cc(C(=O)N3CCc4ccccc4C3)no2)c1 | 13.4%
79 | Cc1ccc(CCNC(=O)C2CCC(=O)N2C2CCCC2)cc1 (stereo not given) | 10.9%
80 | CCOn1c(=O)c(=O)n(OCc2ccccc2)c2ccccc21 | 25%
